Assay outcomes: PubChem, National Center for Advancing Translational Sciences (NCATS)
TGFb inhibitor = inhibitors of TGF-b signaling. AID 588855. actives 1.2% (n = 410,000). Potency, µM (doses to about 46.1 µM), inactives show at the highest dose activity, negative = inhibition, actives largely listed as inhibitors. HepG2 CAGA-GFP TGF-b/SMAD3 reporter, GFP fluorescence, 18 h; TGF-beta stimulated, 500 pg/mL final; further: on the % scale 0 is the no-effect control and ±100 the full control effect; nearly all actives have a fitted effect of over 65% in size
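HEPG2 CAGA-GFP, 1000 cells/well; 2 h settle, 37 C; cpd via pin tool; TGF-b 500 pg/mL final; 18 h, 37 C; GFP imaging ex488/em500-530; %Activity normalised to -TGF-b and +DMSO controls; CRC fit, curve class.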
HepG2 viability = kills HepG2 cells in TGF-b inhibitor counter-screen. Potency, µM (doses to about 46.1 µM), for inactives: at the top dose activity change, negative = cytotoxicity, usual class: cytotoxic. HepG2 CAGA-GFP viability, ATP luminescence, 18 h. AID 588856. actives 0.76% (n = 410,000)
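HepG2 CAGA-GFP cells (1000/well, DMEM with 1% FBS) received compound, then TGF-beta at 500 pg/mL final, and were incubated 18 hours at 37 degrees C. Viability was read by CellTiter-Glo luminescence. Media-only wells were set as complete cell-killing and DMSO as no toxicity.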
ATXN2 expr inh = reduces ATXN2 reporter expression in HEK-293 cells | HEK-293 ATXN2-luciferase reporter, luminescence, 24 h | actives 0.72% (n = 360,000) | Potency, µM (series often up to 57 µM), for inactives: top-dose activity change, negative = inhibition, most hits filed as inhibitors | AID 1745845; further: on the % scale 0 is the no-effect control and ±100 the full control effect; nearly all actives have a fitted effect of over 55% in size
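ATXN2-luciferase reporter cells (luciferase flanked by upstream and downstream ATXN2 gene portions) were treated 24 h at 37 °C with compounds at up to 57 uM. SteadyGlo luminescence gave expression; GF-AFC fluorescence gave viability.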
ATXN viability = reduces viability in counter-screen for ATXN expression inhibitors. S2 cells (HEK-293 line with an ATXN2-luciferase reporter) viability, CellTiter-Fluor protease fluorescence, 24 h. Potency, µM (series often up to 56.7 µM), hits mostly cytotoxic. actives 0.49% (n = 400,000). AID 651635; further: nearly all actives have a fitted effect of over 40% in size
12-LOX inh = blocks human arachidonate 12S-lipoxygenase | Potency, µM (highest dose often 108 µM), inactives show at the top dose activity change, negative = inhibition, actives largely listed as inhibitors | AID 1671190 | actives 1.1% (n = 580,000) | P18054 | purified 12hLO, xylenol orange hydroperoxide absorbance; further: on the % scale 0 is the no-effect control and ±100 the full control effect
Target sequence (P18054 whole entry, looked up): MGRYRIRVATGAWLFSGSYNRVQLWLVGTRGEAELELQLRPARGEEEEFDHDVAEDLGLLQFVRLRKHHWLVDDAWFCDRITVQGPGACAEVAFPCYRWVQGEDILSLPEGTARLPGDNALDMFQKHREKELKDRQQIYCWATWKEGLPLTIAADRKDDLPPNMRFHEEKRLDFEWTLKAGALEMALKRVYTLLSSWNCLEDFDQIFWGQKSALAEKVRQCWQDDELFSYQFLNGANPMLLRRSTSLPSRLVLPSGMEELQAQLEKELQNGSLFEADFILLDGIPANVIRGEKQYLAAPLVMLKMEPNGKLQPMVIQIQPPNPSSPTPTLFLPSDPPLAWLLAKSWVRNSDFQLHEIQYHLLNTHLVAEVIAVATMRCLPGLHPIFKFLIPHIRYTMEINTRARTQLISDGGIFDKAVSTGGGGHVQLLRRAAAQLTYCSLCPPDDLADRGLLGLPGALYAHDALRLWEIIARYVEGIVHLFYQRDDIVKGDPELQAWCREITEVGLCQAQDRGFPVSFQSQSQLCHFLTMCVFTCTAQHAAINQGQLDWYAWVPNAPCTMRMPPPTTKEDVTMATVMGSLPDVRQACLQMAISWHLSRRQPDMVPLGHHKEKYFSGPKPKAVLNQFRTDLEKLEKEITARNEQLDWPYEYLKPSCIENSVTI
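Purified human 12hLO (150 nM final) in 25 mM Hepes, 0.01% Triton X-100, pH 7.0 was preincubated 15 min at room temperature with compound. Then 40 uM arachidonic acid was added, 30 min. Hydroperoxide was read by Fe-XO absorbance ratio 573/405 nm.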
Active calls of the source: *; ! = a repeat was not active; [ ] = dose if it differs, or a comment. An excerpt weighted towards active compounds, which were near 2.7% of everything screened. The call rests on the fitted dose curve; in most records, active means well fitted curve in the direction sought with a large enough effect; inconclusive means small, poorly fitted or top-dose-only effect, or another doubt; inactive means no such curve, though single readings can be large; an effect the other way counts as inactive or inconclusive. Potency means the concentration at half of the fitted maximal effect.

How did CC1(C)OC(=O)CC1C(=O)NCc1ccccc1 (stereo not given) do in these assays?
TGFb inhibitor: -9%; HepG2 viability: -1%; ATXN2 expr inh: -6%; ATXN viability: inactive; 12-LOX inh: 0%

Results for COc1ccc(S(=O)(=O)n2oc(=O)cc2-c2ccccc2)cc1OC ?
TGFb inhibitor: -5%; HepG2 viability: 1%; ATXN2 expr inh: -3%; ATXN viability: inactive; 12-LOX inh: 14µM*

How did Cc1ccc(/C(O)=C2\C(=O)C(=O)N(C)C2c2ccc(Br)cc2)cc1 (stereo not given) do in these assays?
TGFb inhibitor: 10%; HepG2 viability: -4%; ATXN viability: inactive; 12-LOX inh: inconclusive

Results for c1cnc2c(c1)ccc1cccnc12 ?
TGFb inhibitor: inconclusive; HepG2 viability: -12%; ATXN2 expr inh: 5.6µM*!; ATXN viability: inconclusive; 12-LOX inh: 0%

How did O=C(NCC1CCN(Cc2ccccc2Cl)CC1)c1cc2ccc3cccnc3c2[nH]1 do in these assays?
TGFb inhibitor: 16µM*; HepG2 viability: 16µM*; 12-LOX inh: 6%

What do the screens show for `COCCCNc1cc(C)nc2ccccc12`?
TGFb inhibitor: -6%; HepG2 viability: -19%; ATXN2 expr inh: 3%; ATXN viability: inactive; 12-LOX inh: -27%

How did COc1ccc(Cc2c(-c3ccco3)nc3ccc(Br)cn23)c(C)c1 do in these assays?
TGFb inhibitor: 16µM*; HepG2 viability: 16µM*; ATXN2 expr inh: inconclusive; 12-LOX inh: inconclusive

Results for O=C(CN1C(=O)NC(c2ccc(Cl)cc2)C2=C1COC2=O)Nc1ccc(Cl)cc1F (stereo not given) ?
12-LOX inh: 8.9µM*

How did Cc1ccccc1NC(=O)COC(=O)CCc1nc2ccccc2s1 do in these assays?
12-LOX inh: 2%

Results for COc1ccc2cc(/C=C/C(=O)c3cccs3)ccc2c1 ?
12-LOX inh: 34%

How did CC(C)c1ccc(S(=O)(=O)N2CCN(CC(=O)NC(C)c3cccs3)CC2)cc1 (stereo not given) do in these assays?
12-LOX inh: -78%

What do the screens show for `COc1ccccc1C(=O)N1CCCC2(C1)C(=NC1CCCCC1)NC(=O)N2c1cc(F)cc(F)c1` (stereo not given)?
12-LOX inh: 5%[6.33 µM]

How did O=C(c1cc(C2CC2)[nH]n1)N1CCC2(CC1)NC(=O)N(c1cccc(F)c1)N2 do in these assays?
12-LOX inh: 11µM*

How did COc1cc(S(=O)(=O)Nc2ccc3ccccc3c2)ccc1NC(C)=O do in these assays?
12-LOX inh: -30%

How did CCOc1ccccc1NC(=S)Nc1ncccc1C do in these assays?
TGFb inhibitor: 0%; HepG2 viability: -12%; ATXN2 expr inh: -6%; ATXN viability: inactive; 12-LOX inh: 11µM*

How did O=C(NCCc1ccccc1)c1ccc(CSc2nc3ccncc3n2Cc2ccccc2F)cc1 do in these assays?
TGFb inhibitor: 7.1µM*; HepG2 viability: -19%; ATXN2 expr inh: -18%; ATXN viability: inconclusive; 12-LOX inh: -10%

What do the screens show for `O=C(c1ccc(Br)cc1)c1coc2ccc(O)cc12`?
TGFb inhibitor: inconclusive; HepG2 viability: -38%; ATXN2 expr inh: 92%; ATXN viability: inactive; 12-LOX inh: 22µM*

How did CCN(CC)CCNC(=O)c1ccc2nc(-c3ccccc3)c(-c3ccc(CN4CCC(n5c(=O)[nH]c6ccccc65)CC4)cc3)nc2c1 do in these assays?
ATXN2 expr inh: 27µM*; 12-LOX inh: inconclusive

How did CC1CCC(C(C)C)C(OC(=O)Cn2c(-c3ccc(Br)cc3)[n+](C)c3ccccc32)C1 (stereo not given) do in these assays?
TGFb inhibitor: 13µM*; HepG2 viability: 25µM*!; ATXN2 expr inh: inconclusive; ATXN viability: inconclusive; 12-LOX inh: inconclusive

How did NC(c1csc(NC(=O)Nc2ccccc2Cl)n1)C1CCCCC1 (stereo not given) do in these assays?
TGFb inhibitor: inconclusive; HepG2 viability: -89%; ATXN2 expr inh: -21%; ATXN viability: inactive; 12-LOX inh: 2%

Results for CC(=O)Oc1ccc2c(=O)c(-c3ccc(Cl)cc3)coc2c1 ?
12-LOX inh: -48%

What do the screens show for `O=C(NCc1cccc(Cl)c1)c1ccc(S(=O)(=O)Nc2cccc(C(F)(F)F)c2)cc1`?
TGFb inhibitor: inconclusive; HepG2 viability: 10µM*; ATXN2 expr inh: -6%; ATXN viability: inactive; 12-LOX inh: 11%

What do the screens show for `CC(=O)Nc1cc(-c2cccc(C(=O)NCCO)c2)cn2c(-c3cccc(C(F)(F)F)c3)cnc12`?
TGFb inhibitor: inconclusive; HepG2 viability: -111%; ATXN2 expr inh: inconclusive; ATXN viability: 32µM*; 12-LOX inh: -5%

How did O=C(O)Cn1ccc2cc(OCc3cccc(-c4ccc(F)cc4F)c3)cnc21 do in these assays?
12-LOX inh: 35µM*

How did O=C(Nc1ccc(Cl)cc1)Nc1ccc2c(c1)OCO2 do in these assays?
TGFb inhibitor: -15%; HepG2 viability: 1%; ATXN2 expr inh: 26%; ATXN viability: inactive; 12-LOX inh: 470%

How did CN(C)C(=O)c1ccc2c(c1[N+](=O)[O-])C(=O)c1ccccc1C2=O do in these assays?
TGFb inhibitor: 10µM*; HepG2 viability: -46%; ATXN2 expr inh: 29%; ATXN viability: inactive; 12-LOX inh: -22%

How did COCCn1c(CN2CCCCC2C)nc2c1c(=O)n(C)c(=O)n2C (stereo not given) do in these assays?
12-LOX inh: -18%

How did CC(NC(=O)CSc1ccccc1F)c1nc2ccccc2[nH]1 (stereo not given) do in these assays?
12-LOX inh: -25%

Results for CCC(=O)Nc1sc2c(c1C#N)CCC(C(C)(C)CC)C2 (stereo not given) ?
12-LOX inh: 10%

How did Cc1ccc(OCC(O)CNC2CCCC2)c(C)c1 (stereo not given) do in these assays?
TGFb inhibitor: -3%; HepG2 viability: -4%; ATXN viability: inconclusive; 12-LOX inh: -1%

Results for O=C(NCc1cccnc1)c1ccc(-c2ccc(Cl)cc2)o1 ?
TGFb inhibitor: inconclusive; HepG2 viability: -29%; ATXN viability: inactive; 12-LOX inh: inconclusive

What do the screens show for `COc1cccc(NC(=O)CSc2nnc(-c3ccc(C)cc3)c(=O)[nH]2)c1`?
12-LOX inh: 29%

How did Cc1ccc(-c2nnc(C3CN(C(=O)c4ccccc4F)CC34CCOCC4)o2)cc1 (stereo not given) do in these assays?
12-LOX inh: 47%
